# From PubChem BioAssay AID1851 (National Center for Advancing Translational Sciences (NCATS), 2009)
# The whole screen tested about 16,000 compounds, of which about 5,100 (32%) were called active. Inconclusive results (about 25%) are left out. The list shows a part of the results. Unmarked numbers belong to inactive results. The call rests on the fitted dose curve; in most records, active means well fitted curve in the direction sought with a large enough effect; inconclusive means small, poorly fitted or top-dose-only effect, or effect the other way; inactive means no such curve, though single readings can be large or run the other way.
# Biological target: Cytochrome P450 3A4 (Homo sapiens) (UniProt P08684)
# Experiment: Cytochrome panel assay with activity outcomes
# Conditions: recombinant CYP, pro-luciferin dealkylation, luminescence, p450-cyp3a4; series mostly up to 57.1 µM; activity, negative = inhibition: at the top concentration
# On the % scale 0 is the no-effect control and ±100 the full control effect.
# Cytochrome P450 3A4 (Homo sapiens), sequence (P08684 whole entry, looked up): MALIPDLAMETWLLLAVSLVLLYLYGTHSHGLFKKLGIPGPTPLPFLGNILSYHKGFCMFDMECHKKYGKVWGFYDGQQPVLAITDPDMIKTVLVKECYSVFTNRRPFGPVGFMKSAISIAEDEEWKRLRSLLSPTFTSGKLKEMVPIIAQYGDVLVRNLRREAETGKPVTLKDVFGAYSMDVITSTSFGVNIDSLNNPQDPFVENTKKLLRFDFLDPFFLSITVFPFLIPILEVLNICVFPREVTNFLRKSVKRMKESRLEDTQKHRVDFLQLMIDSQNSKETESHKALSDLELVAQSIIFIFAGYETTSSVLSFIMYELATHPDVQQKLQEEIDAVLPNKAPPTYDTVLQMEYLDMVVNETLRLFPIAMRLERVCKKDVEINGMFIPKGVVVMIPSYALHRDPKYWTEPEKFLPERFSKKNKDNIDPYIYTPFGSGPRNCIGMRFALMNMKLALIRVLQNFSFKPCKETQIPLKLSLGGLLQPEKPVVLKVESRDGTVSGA
SMILES,"activity, negative = inhibition",AC50
CCCSc1nc(C)cc(C)c1C(N)=O,9.69%,–
Cc1c(C(=O)O)nc(/C=C\C(=O)O)[nH]c1=O,-3.36% [at 11.4 µM],–
O=C(c1ccncc1)N1CCC2(CCN(Cc3ccccc3)CC2)CC1,–,15.8 µM (active)
CCNc1ncc2nc(C)c(=O)n(C[C@H]3CCCO3)c2n1,-10.9%,–
COc1ccc2[nH]cc(CCNc3ncnc4ccc(-c5cccc(C#N)c5)cc34)c2c1,–,2.51 µM (active)
N=C1[C@@H](O)[C@]2(I)c3ccccc3N3C(=N)[C@H](O)[C@@H]4c5ccccc5N1[C@@H]4[C@@H]32,-8.09% [at 11.4 µM],–
O=C(O)/C=C1\NC(=O)c2ccccc21,-4.69%,–
COc1ccc2cc3cc(C(=O)NCCCN4CCOCC4)oc3nc2c1,–,10 µM (active)
CC(C)(C)NS(=O)(=O)c1ccc(NC(=O)C(Sc2ccccc2)c2ccccc2)cc1 (stereo not given),–,14.1 µM (active)
COc1cccc(Cn2c(=O)c(-c3ccc(F)cc3)nc3cnc(N4CCNCC4)nc32)c1,–,15.8 µM (active)
CCCN(CCC)C(=S)NC(=O)c1ccc(Cl)cc1Cl,–,14.1 µM (active)
COCc1c(C(=O)OCC(=O)N2c3ccccc3NC(=O)C2(C)C)oc2ccccc12,0.0262%,–
CN(C)c1ccc(-c2cncnc2NCc2ccccc2)cc1,–,0.0316 µM (active)
CC(=O)NNC(=O)CCC(=O)Nc1ccccc1,6.14% [at 2.29 µM],–
CCCCn1cnc2c(cnn2-c2ccc(F)cc2)c1=O,-2.78%,–
COc1ccccc1CC(=O)Nc1cc2oc3ccccc3c2cc1OC,–,7.08 µM (active)
COC(=O)[C@@H]1C[C@H]1[C@@H](NC(=O)c1cccnc1)c1ccccc1,–,10 µM (active)
Cn1nc(-c2ccccc2)c(C(=O)Nc2ccc(Cl)cc2)c1Cl,-29.6%,–
OC(COCc1ccccc1)Cn1cnc2ccccc21 (stereo not given),–,3.98 µM (active)
O=c1c(CCc2ccccc2)nc2cncnc2n1Cc1ccccc1Cl,–,15.8 µM (active)
Cc1cccc(NC(=O)CCS(=O)(=O)c2cccc3nsnc23)c1C,-25.6% [at 2.29 µM],–
COc1cc(O)oc1C=Nc1ccc(Cl)cc1,–,15.8 µM (active)
COc1ccccc1CCn1c(=O)c(-c2cccc(Cl)c2)nc2cncnc21,–,6.31 µM (active)
CC(=O)N1CCN(C)CC1,-10.7%,–
COc1cc(C)ccc1OCCOc1cc(C)ccc1Cl,5.86% [at 2.29 µM],–
CCn1c(CC(=O)Nc2ccc(C)cc2)nnc1SCC(=O)NCCc1ccccc1,–,10 µM (active)
CCN(CC)CCCNC(=O)C1CCC(=O)N(c2ccc(OC)cc2)C1c1ccc(F)cc1 (stereo not given),–,15.8 µM (active)
